Experimental data taken from PubChem BioAssay.
The source made the active and inactive calls.

How the values were obtained:
[1] = system: Plasmodium falciparum Sir2 (PF13_0152, Sir2A); test: Plasmodium falciparum Sir2A binding compounds – biochemical, small-molecule microarray, 635 nm fluorescence, primary screen (AID 1098); settings: fluorescence 635 nm, higher = more signal;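 also: score merges spot fluorescence intensity with its signal-to-noise ratio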
[2] = probe aDKK1 binding to arrayed compounds – biochemical, biotinylated probe, 635/667 nm fluorescence, primary screen (AID 1099); settings: small-molecule microarray, higher = more signal;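 also: score merges 667nm spot fluorescence with signal to noise across triplicate slides; reference of the scale not given here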
[3] = probe aCHRDL2 binding to arrayed compounds – biochemical, biotinylated probe, 635/667 nm fluorescence, primary screen (AID 1100); settings: small-molecule microarray, higher = more signal
[4] = change in splice reporter luminescence, either direction, cell-based, HEK293, spliceosome inhibition project, primary screen (AID 1101); settings: HEK293 splicing luciferase reporter, 24 h, higher = more signal, called active from +8 up or from −8 down;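 also: HEK293 cells carrying a splicing-competent luciferase reporter gene; test concentration not given here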
[5] = molecular target: Fibroblast growth factor 10 (Homo sapiens) (UniProt O15520); test: compounds binding fibroblast growth factor 10 – biochemical, small-molecule microarray, 635 nm fluorescence, primary screen (AID 1102); settings: FGF10 binding, fluorescence 635 nm, higher = more signal
[6] = system: glycogen synthase kinase-3 (GSK3A per assay name; protocol says GSK3B); test: compounds binding glycogen synthase kinase-3 – biochemical, small-molecule microarray, 635 nm fluorescence, GSK3A, primary screen (AID 1103); settings: fluorescence 635 nm, higher = more signal; also: the record names both GSK3A and GSK3B
[7] = molecular target: Epidermal growth factor receptor (Homo sapiens) (UniProt P00533); test: compounds binding epidermal growth factor receptor – biochemical, small-molecule microarray, 635 nm fluorescence, primary screen (AID 1104); settings: EGFR binding, higher = more signal;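 also: score merges 667 nm emission intensity with spot signal to noise over triplicate slides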
[8] = molecular target: Follistatin-related protein 3 (Homo sapiens) (UniProt O95633); test: compounds binding follistatin-related protein 3 – biochemical, small-molecule microarray, 635 nm fluorescence, primary screen (AID 1105); settings: FSTL3 binding, higher = more signal;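 also: score merges emission near 667 nm and signal to noise per printed spot across three slides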
[9] = molecular target: Dickkopf-related protein 1 (Homo sapiens) (UniProt O94907); test: small molecules binding DKK1 protein – biochemical, small-molecule microarray, 635 nm fluorescence scan, primary screen (AID 1106); settings: higher = more signal;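 also: score merges emission near 667 nm with signal to noise over three replicate slides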
[10] = system: Inhibin beta A chain (activin A); test: small molecules binding activin A – biochemical, small-molecule microarray, 635 nm fluorescence scan, primary screen (AID 1107); settings: INHBA, higher = more signal;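 also: mouse activin A protein probed at 4.33 µg/mL on printed slides; score merges bound-protein fluorescence near 667 nm with spot signal-to-noise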

Chain of Dickkopf-related protein 1 (Homo sapiens) (O94907 whole entry, looked up): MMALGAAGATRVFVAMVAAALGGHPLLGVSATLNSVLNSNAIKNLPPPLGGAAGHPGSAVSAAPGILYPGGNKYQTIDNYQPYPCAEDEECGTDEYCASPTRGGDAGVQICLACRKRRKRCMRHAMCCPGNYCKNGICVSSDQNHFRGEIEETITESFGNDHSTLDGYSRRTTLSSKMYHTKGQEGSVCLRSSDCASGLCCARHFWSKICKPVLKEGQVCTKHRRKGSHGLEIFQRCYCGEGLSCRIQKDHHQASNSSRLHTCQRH
Chain of Epidermal growth factor receptor (Homo sapiens) (P00533 whole entry, looked up): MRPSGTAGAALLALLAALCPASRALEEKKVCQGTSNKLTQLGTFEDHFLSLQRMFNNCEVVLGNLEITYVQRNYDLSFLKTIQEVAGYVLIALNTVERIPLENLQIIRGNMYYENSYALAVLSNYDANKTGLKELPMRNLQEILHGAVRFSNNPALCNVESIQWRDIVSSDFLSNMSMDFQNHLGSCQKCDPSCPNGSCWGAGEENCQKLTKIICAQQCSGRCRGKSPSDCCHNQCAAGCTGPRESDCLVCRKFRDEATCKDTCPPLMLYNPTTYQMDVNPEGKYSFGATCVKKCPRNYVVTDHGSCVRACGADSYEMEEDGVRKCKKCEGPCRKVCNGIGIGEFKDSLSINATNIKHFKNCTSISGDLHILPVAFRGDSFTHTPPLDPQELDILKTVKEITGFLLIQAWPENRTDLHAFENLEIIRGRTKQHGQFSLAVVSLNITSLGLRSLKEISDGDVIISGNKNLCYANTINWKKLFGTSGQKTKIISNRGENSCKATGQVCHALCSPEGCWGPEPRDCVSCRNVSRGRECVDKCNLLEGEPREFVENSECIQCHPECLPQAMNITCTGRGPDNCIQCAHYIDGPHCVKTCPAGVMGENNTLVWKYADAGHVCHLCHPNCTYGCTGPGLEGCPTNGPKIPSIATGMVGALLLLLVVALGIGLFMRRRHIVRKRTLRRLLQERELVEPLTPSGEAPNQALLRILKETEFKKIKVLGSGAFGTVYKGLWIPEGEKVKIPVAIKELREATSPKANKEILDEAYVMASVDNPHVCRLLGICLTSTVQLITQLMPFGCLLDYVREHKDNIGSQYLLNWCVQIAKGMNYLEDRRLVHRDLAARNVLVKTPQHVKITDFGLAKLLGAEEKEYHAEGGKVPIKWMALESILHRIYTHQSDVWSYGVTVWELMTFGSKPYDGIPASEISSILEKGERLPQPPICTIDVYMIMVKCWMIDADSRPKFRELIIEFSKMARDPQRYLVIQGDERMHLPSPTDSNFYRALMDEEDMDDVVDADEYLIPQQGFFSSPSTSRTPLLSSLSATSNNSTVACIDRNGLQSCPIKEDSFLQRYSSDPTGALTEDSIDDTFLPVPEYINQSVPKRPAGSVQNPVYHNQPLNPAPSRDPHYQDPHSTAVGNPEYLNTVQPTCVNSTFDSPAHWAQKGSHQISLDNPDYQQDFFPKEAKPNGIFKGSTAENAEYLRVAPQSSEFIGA
Chain of Follistatin-related protein 3 (Homo sapiens) (O95633 whole entry, looked up): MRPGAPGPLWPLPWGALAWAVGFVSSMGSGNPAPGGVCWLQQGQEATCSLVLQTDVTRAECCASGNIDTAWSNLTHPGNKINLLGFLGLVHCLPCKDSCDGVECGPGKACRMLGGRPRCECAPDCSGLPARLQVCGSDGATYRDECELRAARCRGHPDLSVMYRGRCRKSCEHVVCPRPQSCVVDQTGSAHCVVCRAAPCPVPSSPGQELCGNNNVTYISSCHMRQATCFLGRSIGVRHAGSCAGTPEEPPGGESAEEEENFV
Chain of Fibroblast growth factor 10 (Homo sapiens) (O15520 whole entry, looked up): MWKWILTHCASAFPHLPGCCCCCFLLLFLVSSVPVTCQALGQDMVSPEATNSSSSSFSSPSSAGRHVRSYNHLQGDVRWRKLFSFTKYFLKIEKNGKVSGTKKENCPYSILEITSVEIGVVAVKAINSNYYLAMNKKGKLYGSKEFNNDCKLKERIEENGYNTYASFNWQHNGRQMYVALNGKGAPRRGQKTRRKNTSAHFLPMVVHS

Compound | composite z-score [1] | composite z-score [2] | composite z-score [3] | z-score [4] | composite z-score [5] | composite z-score [6] | composite z-score [7] | composite z-score [8] | composite z-score [9] | composite z-score [10]
O=C1C2C=CC(C(O)c3cccs3)N(Nc3ccccc3F)C2C(=O)N1c1ccccc1 (stereo not given) | 0.87 | 0.266 | 0.541 | -0.743 (inactive) | 0.092 | 0.308 | 0.0444 | 0.224 | -0.0382 | 0.804
COCCOC(=O)N1C(=O)[C@@]2(c3cc(C#CCNC(N)=O)ccc31)[C@H](c1ccc(OCCO)cc1)N1[C@H](c3ccccc3)[C@H](c3ccccc3)OC(=O)[C@H]1[C@@H]2C(=O)N1CCc2cc(OC)c(OC)cc2C1 | 0.719 | 0.208 | 0.676 | 0.911 (inactive) | 0.921 | 0.0059 | 0.803 | 1.17 | 0.455 | 0.959
COc1ccc([Si](C)(C)[C@H]2[C@H](CC(=O)N(CCO)Cc3ccccc3)O[C@@]3(C(=O)N(Cc4cccc(N5CCC5=O)c4)c4ccccc43)[C@@H]2C)cc1 | 1.32 | 0.122 | 0.0014 | -2.18 (inactive) | 0.697 | 0.599 | 0.4 | 0.893 | 0.696 | 0.928
CC(C)(C)OC(=O)CC[C@@]1(C(=O)NCCN2CCOCC2)N=C(c2ccc(OCCCO)cc2)O[C@@H]1c1ccccc1 | 1.48 | 1.06 | 1.11 | -1.16 (inactive) | 1.01 | 0.896 | 0.335 | 1.05 | 0.126 | 0.767
Cc1ccc(S[C@]2(C(=O)NCc3ccccc3)CC(=O)N(Cc3ccccc3)[C@@H]2c2ccc(CO)cc2)cc1 | 0.979 | 0.114 | 0.694 | 0.643 (inactive) | -0.173 | -0.789 | -1.22 | -1.01 | -0.799 | -0.317
[N-]=[N+]=NCc1ccccc1C[C@]1(C(=O)O)N=C(c2ccc(OCCCO)cc2)O[C@H]1c1ccccc1CN=[N+]=[N-] | 1.07 | 0.804 | 1.01 | -1.17 (inactive) | 0.126 | 0.421 | -0.125 | 0.541 | -0.742 | 0.458
CC(C)C(=C=CC[C@H](O)c1cccc(OCCO)c1)C[C@H](O)COCc1ccccc1 | 0.845 | -0.27 | -0.154 | 0.102 (inactive) | 0.876 | -0.376 | -0.379 | -0.0234 | 0.116 | 0.405
CN(C)C(=O)[C@]1(CCC(=O)OC(C)(C)C)N=C(c2ccc(OCCCO)cc2)O[C@@H]1c1ccccc1N=[N+]=[N-] | 1.44 | 0.533 | 0.863 | -0.194 (inactive) | 1.25 | 1.33 | 0.17 | 0.644 | -0.394 | 0.252
CCOC(=O)C[C@H]1[C@H](OC(=O)c2ccccc2-c2ccccc2)[C@@H](NC(=O)Cc2ccc(OC)cc2)c2cc(OCCCO)ccc2N1C(=O)c1ccccc1 | -0.394 | -0.236 | -0.0402 | -0.258 (inactive) | 0.225 | -1.28 | 0.192 | -0.0572 | 0.232 | 0.34
[N-]=[N+]=NCc1ccccc1[C@@H]1OC(c2ccc(OCCCO)cc2)=N[C@]1(Cc1ccccc1)C(=O)N1CCCCC1 | 1.36 | 0.792 | 0.63 | -0.276 (inactive) | 1.32 | 1.18 | -0.167 | 0.584 | 0.118 | 0.407
CC(C)C[C@@H]1NC(=O)[C@H]2C[C@@H](C(=O)NCCCCCCNC(=O)CS)[C@@H](c3cccc(OCCO)c3)N2C1=O | 1.54 | 0.0362 | -0.139 | -0.576 (inactive) | 1.39 | 1.27 | 1.23 | 1.49 | 1.94 | 0.525
O=C1OCCC=C[C@H]2OC34C=CCN(c5ccc6ccccc6c5)C(=O)[C@H]3N(CCCCCO)C(=O)[C@@H]4C12 (stereo not given in full) | 1.8 | 0.0672 | 0.597 | -0.606 (inactive) | -0.408 | -0.224 | -0.162 | -0.662 | -0.731 | 0.218
O=C(CCN1CCOCC1)c1cccc(O)c1 | 1.63 | 0.191 | -0.399 | 0.964 (inactive) | 1.37 | 1.22 | 1.74 | 1.49 | 1.8 | 1.53
CC(C)C[C@@H]1NC(=O)[C@H]2C[C@@H](C(=O)NCCCCCNC(=O)CS)[C@@H](c3cccc(OCCO)c3)N2C1=O | 1.52 | -0.0356 | -0.003 | 0.684 (inactive) | 1.03 | 1.32 | 1.08 | 1.36 | 1.44 | 1.25
Cc1cc(C)c(C(O)C2C=CC3C(=O)N(c4ccccc4)C(=O)C3N2Nc2ccc(C#N)cc2)c(C)c1 (stereo not given) | 0.586 | 1.05 | 1.24 | 0.757 (inactive) | 1.27 | 1.22 | 0.283 | 1.22 | -0.0911 | 0.7
C=CCC(OC(C)=O)[C@@H]1[C@@H](N(Cc2cc3ccccc3o2)C(=O)c2ccc(C)cc2)c2cc(OCCCO)ccc2N1C(=O)c1ccc2ccccc2c1 (stereo not given in full) | -0.119 | -0.0022 | 0.263 | -0.422 (inactive) | 0.299 | -0.274 | 0.105 | 0.194 | 0.0379 | 1.46
O=C1N(CCS(=O)(=O)c2ccccc2)c2ccccc2C[C@@]12COC(c1ccc(OCCCO)cc1)=N2 | 1.51 | 0.957 | 1.12 | -0.651 (inactive) | 0.805 | 1.32 | 0.432 | 1.32 | 0.763 | 1.18
COC(=O)[C@@]1(Cc2ccccc2)N=C(c2ccc(OCCCO)cc2)O[C@H]1c1ccccc1N=[N+]=[N-] | 1.38 | 0.0861 | 0.657 | -0.384 (inactive) | 0.883 | 0.887 | -0.003 | 0.848 | 0.425 | 1.23
Cc1c(NC(=O)CC#N)c(=O)n(-c2ccccc2)n1C | 0.345 | -0.274 | -0.47 | 0.933 (inactive) | 0.118 | 0.526 | 0.322 | 0.367 | 0.273 | -0.256
CCOC(=O)C1=CCC(C(C)(C)C)N(S(=O)(=O)c2ccc(C)cc2)C1 (stereo not given) | 0.939 | 0.368 | 0.108 | -0.0514 (inactive) | 1.48 | 0.347 | 1.15 | 1.43 | 1.44 | 0.136
[N-]=[N+]=NCc1ccccc1C[C@]1(C(=O)NCC(O)CO)N=C(c2ccc(OCCCO)cc2)O[C@H]1c1ccccc1N=[N+]=[N-] (stereo not given in full) | 0.3 | 1.38 | 1.1 | -1.58 (inactive) | 0.0684 | 0.091 | -0.166 | -0.318 | -0.894 | 0.967
O=C(O)[C@@]1(Cc2ccccc2)N=C(c2ccc(OCCCO)cc2)O[C@H]1c1ccccc1 | 1.03 | 0.116 | 0.614 | -0.674 (inactive) | 0.252 | -0.11 | -1.02 | 0.0206 | -0.872 | 0.779
COc1ccc([Si](C)(C)[C@@H]2[C@@H](CC(=O)N3CCC[C@H]3CO)O[C@]3(C(=O)N(C)c4c(Br)cc(C)cc43)[C@H]2C)cc1 | 0.717 | 0.0781 | 0.0013 | -0.778 (inactive) | 0.801 | 0.889 | 0.35 | 1.42 | 1.1 | 0.809
COc1ccc([Si](C)(C)[C@H]2[C@H](CCn3cc([C@H](O)c4ccccc4)nn3)O[C@@]3(C(=O)N(Cc4cccc(N5CCC5=O)c4)c4ccccc43)[C@@H]2C)cc1 | 1.32 | -0.144 | -0.206 | -1.4 (inactive) | 0.66 | -0.113 | -0.0533 | -0.108 | -0.0723 | 0.714
COCCOC(=O)N1C(=O)[C@@]2(c3ccccc31)[C@H](c1ccc(O)cc1)N1[C@H](c3ccccc3)[C@H](c3ccccc3)OC(=O)[C@H]1[C@@H]2C(=O)N1CCc2cc(OC)c(OC)cc2C1 | 1.25 | 0.203 | 0.404 | -0.832 (inactive) | 1.36 | 0.92 | 0.869 | 1.03 | 0.84 | 0.451
C=CCNC(=O)[C@@H]1[C@H]2C(=O)O[C@H](c3ccccc3)[C@H](c3ccccc3)N2[C@H](c2ccc(O)cc2)[C@@]12C(=O)N(C(=O)OCCOC)c1ccccc12 | 1.03 | -0.0262 | 0.421 | -1 (inactive) | 0.796 | 1.02 | -0.405 | 0.638 | -0.232 | -0.188
COCCOC(=O)N1C(=O)[C@@]2(c3cc(C#CCCO)ccc31)[C@H](c1ccccc1OCCO)N1[C@H](c3ccccc3)[C@H](c3ccccc3)OC(=O)[C@H]1[C@@H]2C(=O)N1CCN(c2ncccn2)CC1 | 0.55 | 0.75 | 0.537 | -0.381 (inactive) | 0.74 | 1.22 | 0.965 | 1.39 | 0.682 | 0.617
